# Measured values from PubChem BioAssay.
# Several values for one entry are separate records, joined by “and”; a condition that tells them apart may be missing. Equal entries are not always repeated. Activity calls are given as the source filed them.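 How the source made its calls, unless noted: active means compounds whose cell count with miR-34 switched on is under 0.7 times the count with it off; inactive means the rest.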
# Tests used:
# [1] = viability loss with induced miR-34 in A549 – imaging, A549 dox-inducible miR-34, nuclei and caspase counts, primary screen (AID 1347080); conditions: A549 miR-34 inducible, Hoechst nuclei count, 48 h
# [2] = blockers of cellular phospholipid synthesis – cell-based, LOPAC library, screen 4, primary screen (AID 1347384; call rule not given here); conditions: animal cells, phospholipid biosynthesis inhibition screen; at 10 µM
# [3] = MELAS cybrid and Rieske KO viability enhancers – cell-based, MELAS cybrids, Rieske KO mouse fibroblasts, CellTiter-Glo, primary screen (AID 1508586;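 active means mean z-score across replicates of 1.96 or higher in either the MELAS or the Rieske mutant cell line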;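 further: z relative to plate mean and SD of compound and empty wells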); conditions: low glucose
# [4] = stronger effect = lower value, cell number ratio, induced over uninduced
# [5] = measured here: relative caspase fold change +Dox/-Dox
# [6] = measured here: total cells with miR-34 induction, stronger effect = lower value
# [7] = measured here: total cells without miR-34 induction
# [8] = MELAS cybrid survival, CellTiter-Glo 48 h, stronger effect = higher value
# [9] = Rieske KO mouse fibroblast survival, CellTiter-Glo 72 h
Compound,"fold change [1, 4]","fold change [1, 5]","cell count [1, 6]","cell count [1, 7]",outcome [2],"z-score [3, 8]","z-score [3, 9]"
C[C@H](NC(CCc1ccccc1)C(=O)O)C(=O)N1CCC[C@H]1C(=O)O (stereo not given in full),0.987 (inactive) and 0.909 (inactive),0.994 and 1.8,9660 and 10200,9790 and 11200,inactive,-0.542 (inactive),-1.35
CC1(C)OC(=O)NC1=O,0.858 (inactive) and 0.827 (inactive),1.35 and 1.46,8730 and 10500,10200 and 12700,,-0.0486 (inactive),-0.442
C[N+](C)(C)CCCCCC[N+](C)(C)C,0.986 (inactive) and 1.01 (inactive) and 0.859 (inactive),0.977 and 0.809 and 0.908,10300 and 10200 and 8850,10500 and 10100 and 10300,inactive,0.935 (inactive),0.174
Cc1nnc(SCC2=C(C(=O)O)N3C(=O)[C@@H](NC(=O)Cn4cnnn4)[C@H]3SC2)s1,1.03 (inactive) and 0.804 (inactive) and 0.912 (inactive),1.87 and 0.957 and 4.16,10400 and 8100 and 11000,10100 and 12000,inactive,0.651 (inactive),0.288
C[C@H]1c2cccc(O)c2C(O)=C2C(=O)[C@]3(O)C(O)=C(C(N)=O)C(=O)[C@@H](N(C)C)[C@@H]3[C@@H](O)[C@@H]21,0.948 (inactive) and 0.723 (inactive) and 0.815 (inactive),0.896 and 4.48 and 1.65,1440 and 3910 and 7870,1520 and 5410 and 9650,inactive,0.0416 (inactive) and -0.292 (inactive),-2.32 and -1.86
CN(C)CCOC(=O)C(c1ccccc1)C1(O)CCCC1 (stereo not given),0.97 (inactive) and 0.896 (inactive),0.779 and 1.74,9700 and 10300,10000 and 11500,,0.757 (inactive),0.693
CCCCC1C(=O)N(c2ccccc2)N(c2ccc(O)cc2)C1=O (stereo not given),0.952 (inactive) and 0.848 (inactive),0.53 and 1.48,8300 and 10300,8720 and 12100,,-1.46 (inactive),-1.25
CC(=O)Nc1ccc(CC(=O)O)cc1,0.951 (inactive),1.68,9700,10200,,-0.406 (inactive),-0.418
CO[C@@]1(NC(=O)CSCC#N)C(=O)N2C(C(=O)O)=C(CSc3nnnn3C)CS[C@@H]21,1.01 (inactive) and 0.961 (inactive),1.5 and 1.13,11000 and 9300,10900 and 9680,inactive,-0.493 (inactive),-0.322
C[C@]12C[C@H](O)[C@H]3[C@@H](CCC4=CC(=O)CC[C@@]43C)[C@@H]1CC[C@@H]2C(=O)CO,0.955 (inactive) and 0.755 (inactive) and 0.815 (inactive),2.18 and 1.95 and 1.31,7560 and 6880 and 7400,7920 and 9120 and 9080,inactive,0.478 (inactive) and -0.124 (inactive),-0.146 and 0.938
CCN1CCC[C@H]1CNC(=O)c1cc(S(N)(=O)=O)ccc1OC,1.01 (inactive) and 0.997 (inactive) and 0.936 (inactive),1.51 and 0.827 and 1.56,10700 and 9240 and 9830,10600 and 9270 and 10500,inactive,0.469 (inactive),0.62
COc1ccc(C(=O)c2ccccc2O)c(O)c1,0.854 (inactive) and 0.825 (inactive),1.04 and 0.52,8680 and 11300,10200 and 13700,,0.849 (inactive),-0.0959
COc1ccc(NS(=O)(=O)c2ccc(N)cc2)nn1,0.86 (inactive) and 0.96 (inactive) and 0.867 (inactive),1.18 and 0.826 and 3.5,7560 and 8690 and 11000,8780 and 9050 and 12700,,-0.236 (inactive) and -0.537 (inactive),-0.178 and -1.12
CC(=O)OCC1=C(C(=O)O)N2C(=O)[C@@H](NC(=O)Cc3cccs3)[C@H]2SC1,1.04 (inactive) and 0.943 (inactive) and 0.907 (inactive),2.01 and 1.12 and 1.53,10600 and 8990 and 11000,10300 and 9530 and 12100,inactive,-0.988 (inactive),-1.16
Cc1cccc(C)c1NC(=O)C(C)N (stereo not given),0.975 (inactive) and 0.939 (inactive) and 0.865 (inactive),0.988 and 0.663 and 1.75,10300 and 9450 and 9090,10600 and 10100 and 10500,inactive,0.748 (inactive),0.421
Nc1c2c(nc3ccccc13)CCCC2O (stereo not given),0.95 (inactive) and 0.845 (inactive) and 0.969 (inactive),0.943 and 1.26 and 0.952,9940 and 8540 and 10300,10500 and 10100 and 10600,inactive,1.73 (inactive) and -0.394 (inactive),0.362 and -0.175
CN(C)CCCN1c2ccccc2Sc2ccc(C(F)(F)F)cc21,1.11 (inactive) and 0.899 (inactive) and 0.891 (inactive),0.594 and 1.31 and 3.14,1420 and 7820 and 9630,1280 and 8700 and 10800,inactive,-0.173 (inactive),0.266
CCN1CCC[C@H]1CNC(=O)c1c(O)c(Cl)cc(Cl)c1OC,1 (inactive) and 0.9 (inactive) and 0.875 (inactive),1.23 and 0.728 and 0.77,9930 and 9080 and 9820,9900 and 10100 and 11200,inactive,-0.782 (inactive) and -0.532 (inactive),-0.0598 and -0.803
CC1(C)O[C@@H]2C[C@H]3[C@@H]4CCC5=CC(=O)CC[C@]5(C)[C@@]4(F)[C@@H](O)C[C@]3(C)[C@]2(C(=O)CCl)O1,0.774 (inactive),1.34,5550,7170,,0.0233 (inactive),1.13

Compound,"fold change [1, 4]","fold change [1, 5]","cell count [1, 6]","cell count [1, 7]",outcome [2],"z-score [3, 8]","z-score [3, 9]"
CCN(CC)C(=O)N1CCN(C)CC1,0.919 (inactive) and 0.923 (inactive) and 0.836 (inactive),1.19 and 0.187 and 0.88,8740 and 9030 and 11300,9520 and 9780 and 13500,,0.833 (inactive) and 0.0717 (inactive),-0.23 and -0.00609
O=C(O)P(=O)(O)O,0.897 (inactive) and 0.894 (inactive),0.852 and 3.28,8080 and 11700,9010 and 13100,,-0.331 (inactive),-0.123
O=C(O)CCC(=O)c1ccc(-c2ccccc2)cc1,0.889 (inactive) and 0.912 (inactive) and 0.859 (inactive),0.334 and 2.8 and 1.54,8550 and 11300 and 9420,9620 and 12400 and 11000,,0.38 (inactive) and 0.679 (inactive),0.124 and 0.414
C[C@@](Cc1ccc(O)c(O)c1)(NN)C(=O)O,0.855 (inactive) and 0.878 (inactive) and 0.94 (inactive),1.15 and 0.758 and 1.14,8030 and 8200 and 9200,9400 and 9340 and 9790,,-0.318 (inactive) and -0.0378 (inactive) and 0.282 (inactive),0.573 and -0.159 and -0.894
C/C=C/c1ccc(OC)cc1,0.85 (inactive) and 0.895 (inactive),3 and 1.61,10200 and 9980,11900 and 11200,,-0.525 (inactive),-1.37
CCn1cc(C(=O)O)c(=O)c2cnc(N3CCNCC3)nc21,0.922 (inactive),1.25,9710,10500,,0.675 (inactive),0.0409
CCCCOc1ccc(C(=O)CCN2CCCCC2)cc1,0.869 (inactive) and 0.898 (inactive) and 0.904 (inactive),1.13 and 0.697 and 1.7,8270 and 5950 and 11300,9520 and 6630 and 12500,,-0.438 (inactive) and 1.08 (inactive),0.0294 and 0.0562
O=C(O)CCNC(=O)c1ccccc1,0.9 (inactive),0.686,8280,9200,,-0.217 (inactive),-0.148
O=C1c2ccccc2C(=O)C1c1ccccc1,0.851 (inactive) and 1.01 (inactive) and 0.873 (inactive),1.04 and 0.811 and 1.49,8760 and 1750 and 10200,10300 and 1740 and 11700,,-0.152 (inactive) and 0.54 (inactive),-0.0639 and -0.0998
CN(CCCN1c2ccccc2CCc2ccccc21)CC(=O)c1ccc(Cl)cc1,0.782 (inactive) and 0.894 (inactive),1.92 and 1.33,5730 and 6590,7330 and 7370,,0.202 (inactive),0.354
Cn1c(=O)c2c(ncn2CCO)n(C)c1=O,0.968 (inactive),1.24,8860,9160,,-0.0698 (inactive),-0.0506
O=c1cc(CO)occ1O,0.923 (inactive),0.344,9020,9780,,0.152 (inactive),-0.154
Cc1cc(=O)n(-c2ccccc2)n1C,0.939 (inactive) and 0.859 (inactive) and 0.88 (inactive),0.938 and 0.796 and 1.12,8700 and 7960 and 10700,9270 and 12100,,-0.258 (inactive) and 0.556 (inactive),-0.2 and -0.0597
CC1CC(OC(=O)C(O)c2ccccc2)CC(C)(C)N1C (stereo not given),0.792 (inactive),1.56,7700,9720,,-0.0236 (inactive),-0.373
CCCCC(CC)CN=C(N)NC(N)=NCCCCCCN=C(N)NC(N)=NCC(CC)CCCC (stereo not given),0.778 (inactive),1.43,389,500,,-2.81,8.3
Cc1ccccc1OCC(O)CO (stereo not given),0.91 (inactive) and 0.921 (inactive),0.936 and 3.64,8610 and 11300,9470 and 12300,,-0.331 (inactive),-0.218
C[C@H]1COc2c(C3(N)CC3)c(F)cc3c(=O)c(C(=O)O)cn1c23,0.94 (inactive) and 0.878 (inactive),0.784 and 0.738,8060 and 10100,8570 and 11500,,0.246 (inactive),-0.0845
CC(C)(Oc1ccc(Cl)cc1)C(=O)O,0.908 (inactive) and 0.929 (inactive) and 0.927 (inactive),1.01 and 0.543 and 0.953,9250 and 7700 and 8560,10200 and 8280 and 9240,,-0.232 (inactive) and -0.856 (inactive),-0.207 and -0.151
CC1CCc2cc(F)cc3c(=O)c(C(=O)O)cn1c23 (stereo not given),0.911 (inactive) and 0.884 (inactive) and 0.854 (inactive),1.2 and 1.04 and 2.46,8860 and 8230 and 11600,9730 and 9310 and 13600,,-0.14 (inactive) and 1.18 (inactive),-0.162 and -0.0831
